{"source": "PubChem BioAssay (Tox21)", "note": "Values joined by “and” are separate entries in the source; they are usually repeats but may differ in a detail not shown here. Identical values can stand only once. Inconclusive results are not listed. Entries that show only a call come without a potency. Active and inactive are the calls of the source. Unless noted, the call rests on the fitted dose curve.", "data": [{"molecular_target": "Progesterone receptor (Homo sapiens) (UniProt P06401)", "sequence (P06401 whole entry, looked up)": "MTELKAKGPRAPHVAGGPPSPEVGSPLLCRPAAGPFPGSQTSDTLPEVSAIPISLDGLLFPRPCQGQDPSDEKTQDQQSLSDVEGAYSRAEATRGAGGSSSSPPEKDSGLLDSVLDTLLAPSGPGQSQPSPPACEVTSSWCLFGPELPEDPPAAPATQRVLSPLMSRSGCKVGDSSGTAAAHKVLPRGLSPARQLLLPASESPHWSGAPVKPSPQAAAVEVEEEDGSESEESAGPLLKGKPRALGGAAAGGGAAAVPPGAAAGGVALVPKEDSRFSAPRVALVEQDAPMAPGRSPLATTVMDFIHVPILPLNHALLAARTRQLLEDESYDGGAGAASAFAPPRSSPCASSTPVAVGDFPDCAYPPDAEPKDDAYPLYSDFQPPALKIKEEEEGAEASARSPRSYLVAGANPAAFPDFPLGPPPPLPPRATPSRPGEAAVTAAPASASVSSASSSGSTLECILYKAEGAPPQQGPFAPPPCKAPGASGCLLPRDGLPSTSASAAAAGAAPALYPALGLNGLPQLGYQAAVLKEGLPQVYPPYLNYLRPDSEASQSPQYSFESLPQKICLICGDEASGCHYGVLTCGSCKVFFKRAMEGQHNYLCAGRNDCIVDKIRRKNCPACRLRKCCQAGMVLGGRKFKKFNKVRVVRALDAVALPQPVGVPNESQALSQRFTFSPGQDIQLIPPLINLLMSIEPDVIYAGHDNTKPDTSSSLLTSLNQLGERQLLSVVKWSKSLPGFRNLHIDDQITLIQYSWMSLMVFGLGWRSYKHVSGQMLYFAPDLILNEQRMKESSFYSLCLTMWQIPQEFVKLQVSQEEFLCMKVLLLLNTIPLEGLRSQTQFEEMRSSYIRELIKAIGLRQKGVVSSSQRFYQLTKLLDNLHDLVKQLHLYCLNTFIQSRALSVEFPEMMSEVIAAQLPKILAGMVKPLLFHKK", "assay": "qHTS assay to identify small molecule agonists of the progesterone receptor (PR) signaling pathway (AID 1346784); further: nearly all actives have a fitted effect of over 30% in size", "details": "PR-UAS-bla HEK293T, beta-lactamase FRET ratio, 16 h; series mostly up to 92.4 µM", "procedure,_shortened": "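PR-UAS-bla HEK 293T cells carrying a UAS-driven beta-lactamase reporter were seeded in medium with 2% charcoal-stripped FBS, preincubated 6 hr at 37C, then exposed to compounds in DMSO for 16 hr; agonism was read by LiveBLAzer B/G FRET fluorescence.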", "values": [{"smiles": "CN1[C@@H]2CC[C@@H]1CC(OC(=O)C(CO)c1ccccc1)C2", "note": "(some centres not stated)", "outcome": "inactive"}, {"smiles": "CO[Si](CCC1CCC2OC2C1)(OC)OC", "note": "(configuration not stated)", "outcome": "inactive"}, {"smiles": "COC(=O)CC(C)CCC=C(C)C", "note": "(configuration not stated)", "outcome": "inactive"}, {"smiles": "CC(=O)O[C@@H]1C[C@@H]2CC[C@@]1(C)C2(C)C", "outcome": "inactive"}, {"smiles": "Cc1occc1SSc1ccoc1C", "outcome": "inactive"}, {"smiles": "CC(C)c1ccc(O)c(C(C)C)c1", "outcome": "inactive"}, {"smiles": "CC1(C)COCN1", "outcome": "inactive"}, {"smiles": "CCC1CCCCC1", "outcome": "inactive"}, {"smiles": "CC(C)C(=O)OCc1ccccc1", "outcome": "inactive"}, {"smiles": "CC(C)(c1cc(Br)c(O)c(Br)c1)c1cc(Br)c(O)c(Br)c1", "outcome": "inactive"}, {"smiles": "CC1CCCCN1CCCOC(=O)c1ccc(OC2CCCCC2)cc1", "note": "(configuration not stated)", "outcome": "inactive"}, {"smiles": "CCCCCCCOC(=O)c1ccccc1C(=O)OCCCCCCC", "outcome": "inactive"}, {"smiles": "C=CC(C)(CCC=C(C)C)OC(=O)/C=C/c1ccccc1", "note": "(configuration not stated)", "outcome": "inactive"}, {"smiles": "COC(=O)NCCC[Si](OC)(OC)OC", "outcome": "inactive"}, {"smiles": "COC(=O)[C@]1(C)CCC[C@@]2(C)[C@H]1CC=C1C=C(C(C)C)CC[C@@H]12", "outcome": "inactive"}, {"smiles": "Oc1cc2ccccc2cc1O", "outcome": "inactive"}, {"smiles": "CC(COC(=O)c1ccccc1)OC(=O)c1ccccc1", "note": "(configuration not stated)", "outcome": "inactive"}, {"smiles": "Cc1cccc(Br)c1", "outcome": "inactive"}, {"smiles": "O=C(O)CC(=O)O", "outcome": "inactive"}, {"smiles": "O=C1NC2CCCCN2C12CCN(CCCN1c3ccccc3CCc3ccc(Cl)cc31)CC2", "note": "(configuration not stated)", "outcome": "inactive"}, {"smiles": "CCCCCCCCCCCC(=O)N(CC)CC", "outcome": "inactive"}]}, {"molecular_target": "Progesterone receptor (Homo sapiens) (UniProt P06401)", "assay": "qHTS assay to identify small molecule antagonists of the progesterone receptor (PR) signaling pathway (AID 1346795; active means well fitted inhibition curve with a large enough effect in the signal ratio in the repeat runs, not every such curve was filed as active; the % refers to the signal ratio; further: potency means the concentration at half of the fitted maximal effect)", "details": "PR-UAS-bla HEK293T, beta-lactamase FRET ratio, 16 h; series mostly up to 92.4 µM", "procedure,_shortened": "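PR-UAS-bla HEK293T cells carrying a UAS-driven beta-lactamase reporter were plated in medium with 2% charcoal-stripped FBS and rested 6 hr at 37C. Compounds were added with 1 nM R5020 (final) for 16 hr, then FRET substrate loaded 2 hr at room temperature.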", "values": [{"smiles": "CN1[C@@H]2CC[C@@H]1CC(OC(=O)C(CO)c1ccccc1)C2", "note": "(some centres not stated)", "Potency": "inactive"}, {"smiles": "O=C(Oc1ccccc1)c1cccc(C(=O)Oc2ccccc2)c1", "Potency": "25.7 µM (active)"}, {"smiles": "CO[Si](CCC1CCC2OC2C1)(OC)OC", "note": "(configuration not stated)", "Potency": "inactive"}, {"smiles": "CC(C)(C)c1cc(/C=C2\\SC(=N)NC2=O)cc(C(C)(C)C)c1O", "Potency": "61.1 µM (active)"}, {"smiles": "CNC(=S)NN", "Potency": "8.63 µM (active)"}, {"smiles": "CC(=O)O[C@@H]1C[C@@H]2CC[C@@]1(C)C2(C)C", "Potency": "inactive"}, {"smiles": "Cc1occc1SSc1ccoc1C", "Potency": "inactive"}, {"smiles": "CC(C)c1ccc(O)c(C(C)C)c1", "Potency": "inactive"}, {"smiles": "CC1(C)COCN1", "Potency": "inactive"}, {"smiles": "CCC(C)c1ccccc1", "note": "(configuration not stated)", "Potency": "inactive"}, {"smiles": "CCC1CCCCC1", "Potency": "inactive"}, {"smiles": "COC(=O)C1=C(C)NC(C)=C(C(=O)OCCCN2CCC(c3ccccc3)(c3ccccc3)CC2)C1c1cccc([N+](=O)[O-])c1", "note": "(configuration not stated)", "Potency": "18.8 µM (active)"}, {"smiles": "CCO[Si](C)(C)OCC", "Potency": "inactive"}, {"smiles": "CC(C)C(=O)OCc1ccccc1", "Potency": "inactive"}, {"smiles": "CC(C)(c1cc(Br)c(O)c(Br)c1)c1cc(Br)c(O)c(Br)c1", "Potency": "13.6 µM (active) and 17.2 µM (active)"}, {"smiles": "CCCCCCCOC(=O)c1ccccc1C(=O)OCCCCCCC", "Potency": "inactive"}, {"smiles": "ClC/C=C\\CCl", "Potency": "inactive"}, {"smiles": "C=C(C)C(=O)OCCC[Si](Cl)(Cl)Cl", "Potency": "inactive"}, {"smiles": "Oc1cc2ccccc2cc1O", "Potency": "inactive"}, {"smiles": "O=C1Nc2ccc(Cl)cc2[C@@](C#CC2CC2)(C(F)(F)F)O1", "Potency": "7.5 µM (active)"}, {"smiles": "c1cc2c3c(c1)ccc1cccc(c13)C2", "Potency": "inactive"}, {"smiles": "CC(COC(=O)c1ccccc1)OC(=O)c1ccccc1", "note": "(configuration not stated)", "Potency": "inactive"}, {"smiles": "Cc1cccc(Br)c1", "Potency": "10.9 µM (active)"}, {"smiles": "O=C(O)CC(=O)O", "Potency": "inactive"}, {"smiles": "O=C1NC2CCCCN2C12CCN(CCCN1c3ccccc3CCc3ccc(Cl)cc31)CC2", "note": "(configuration not stated)", "Potency": "26.6 µM (active)"}, {"smiles": "COc1ccc(C#N)cc1", "Potency": "inactive"}]}]}
